Hits are enriched below; roughly 3.4% of the tested compounds scored in any of these assays.
APP 5'UTR act – activators of APP 5'UTR luciferase reporter, primary screen, SH-SY5Y cells; activation, % at 2 µM; 1% of 190,000 active; AID 1276, 2008; SH-SY5Y APP 5'UTR luciferase reporter, luminescence; zero percent = DMSO vehicle wells;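 active means activation above a set limit, based on mean plus 3 SD of controls, cut at about 140% in these data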
ssDAF-12 act – S. stercoralis DAF-12 nuclear receptor activators, primary screen, cell-based, luminescence, HEK293, GRIP1 co-expression, lit1-tk-luc; Nuclear hormone receptor DAF-12 (Strongyloides stercoralis); HEK293 ssDAF-12/GRIP1 lit1-tk-luc reporter; % of 3 µM dafachronic acid response; activation, % at 6.8 µM; 1% of 370,000 active;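 active means activation above the mean over all tested compounds plus 3 SD, cut at about 0.9% in these data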;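 further: 0% = DMSO-only wells and 100% = 3 µM delta7-dafachronic acid wells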
NF-kB neuron act – activators of NF-kB expression in neurons, primary screen, cell-based, HTS; fold change at 12.5 µM; human neuronal cells, NF-kB reporter expression; active compounds read high; 1.6% of 190,000 active; in the data active means fold change above about 3.3
hcDAF-12 act – H. contortus DAF-12 nuclear receptor activators, primary screen, cell-based, luminescence, HEK293, lit1-tk-luc reporter. HEK293 hcDAF-12 lit1-tk-luc reporter; 0% DMSO, 100% Δ7-dafachronic acid. activation, % at 6.8 µM. 1.4% of 370,000 active;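 active means activation above the mean of all tested compounds plus 3 SD, cut at about 5.5% in these data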;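 further: 100% = response to 3 µM Δ7-dafachronic acid high control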
hgDAF12 agonist – H. glycines DAF-12 receptor agonists, primary screen, cell-based, luminescence, HEK293, GAL4 fusion, UAS-luciferase; HEK293 GAL4-hgDAF12 UAS-luciferase reporter, agonist luminescence; normalized to butyrate control; activation, % at 6.8 µM; 1.8% of 370,000 active;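 active means activation above a cutoff set at the mean of all screened compounds plus 3 SD, cut at about 10% in these data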;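 further: 0% = DMSO wells and 100% = sodium butyrate wells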
Numbers without * were called inactive; / = no result given.

SMILES	APP 5'UTR act	ssDAF-12 act	NF-kB neuron act	hcDAF-12 act	hgDAF12 agonist
Cc1ccc(NC2=CC(=O)CC(c3ccco3)C2)c(N)c1 (centres undefined)	125.7	1.6*	1.1	4.3	10.6*
COC(=O)C12C=C3CC(C4CC4)=C3C(=O)N1Cc1[nH]c3ccccc3c1C2 (centres undefined)	/	-0.3	/	4.2	0.2
N#Cc1ccccc1COC(=O)c1ccc(Br)o1	/	-1.3	/	-0.6	0.8
Cc1nn(CCC(=O)NNC(=O)Nc2ccccc2)c(C)c1[N+](=O)[O-]	/	-1.5	/	-1.2	0.1
C=CCN(C)C(C#Cc1ccccc1)Cc1ccccc1 (centres undefined)	/	-1.6	/	-0.8	-0.7
CCOC(=O)N1CCN(C(=O)C[C@H]2C[C@@]3(C(=O)OC)C(=C[C@H](COCc4ccccc4)O[C@@H]3C)N(CCc3ccc(OC)c(OC)c3)C2=O)CC1	/	-1.5	/	-3.1	-1.3
Cc1cc(C)c(C(=O)CN2C(=O)NC3(CCCCC3)C2=O)cc1C	3.1	-0.8	0.93	6.2*	0.9
c1ccc(-n2nnc(-c3cccnc3)n2)cc1	17.8	-0.1	2.38	3.6	11.4*
Cc1cc(N2CCCCC2)nc2ccccc12	-0.8	-2.0	1.18	-0.5	-0.6
CC(=O)c1sc(NC(=O)c2cccs2)nc1C	/	-1.4	/	-0.7	1.7
O=C(N/N=C/c1cccc(F)c1)c1c(O)c2c([nH]c1=O)CCCC2	141.7*	-0.8	1.22	-0.4	3.2
O=C(COC(=O)c1cc(Cl)ccc1Cl)NC1CCCC1	/	-1.2	/	1.4	2.0
Cc1cccc(N2CCN(C(=O)CN3C(=O)C4CC=CCC4C3=O)CC2)c1C (centres undefined)	61.4	0.4	1.88	1.6	10.6*
O=C(Nc1ccc2c(c1)OCO2)c1ccc2sc([C@@H]3O[C@H](CO)[C@@H](O)[C@H]3O)nc2c1	/	-1.3	/	0.0	3.4
Cc1nc(SCC(O)CO)c([N+](=O)[O-])[nH]1 (centres undefined)	-1.1	-1.0	3.51*	-0.7	4.5
CCN(CC)c1ccc(NC(=O)c2ccco2)cc1	163.8*	0.1	5.25*	4.4	12.8*
CN(C)CCCNc1cc(C(C)(C)C)nc2c(-c3ccccc3)cnn12	/	1.3*	/	2.2	8.2
NC(=O)c1ccsc1NC(=O)COC(=O)c1cccnc1Cl	/	-0.4	/	1.0	10.7*
CNc1nnc(-c2ccc(N(C)C)cc2)s1	115.4	-0.3	4.72*	3.6	10.9*
C#CCN(C1CC1)S(=O)(=O)c1ccccc1Br	/	-0.3	/	-2.9	-0.1
Cc1oc(-c2ccccc2)cc1C(=O)Nc1ccccc1	-7.3	-1.1	1.39	1.5	4.9
O=C(O)CCN1C(=O)/C(=C/c2cccc(OCc3ccc(F)cc3)c2)SC1=S	/	-2.0	/	-2.0	-3.1
CCCCCOC(=O)c1[nH]c2c(c1C)C(=O)C(C(=O)OC)C(C)C2 (centres undefined)	28.4	-1.4	2.05	-2.8	5.8
Cc1cc(NC(=O)c2ccco2)sc1C	/	0.7	/	5.7*	7.3
Cc1cc(N)n2ncc(-c3ccc(F)cc3)c2n1	84.1	-0.9	1.74	1.0	8.6
SMILES	APP 5'UTR act	ssDAF-12 act	NF-kB neuron act	hcDAF-12 act	hgDAF12 agonist
O=C(C1CCCN1S(=O)(=O)c1ccc([N+](=O)[O-])cc1)N1CCc2ccccc2C1 (centres undefined)	/	-0.3	/	-1.9	-1.5
CCn1c(=N)n(CC(=O)c2ccc(OC)cc2)c2ccccc21	30.8	-0.7	1.16	1.5	-0.4
N#Cc1ccccc1OCC(=O)NC1CCCCCC1	/	-0.1	/	4.8	10.9*
O=C1c2nc3ccccn3c2C(=O)N1Cc1ccccc1	21.4	1.4*	0.97	0.6	2.3
COC(=O)[C@H](CC(C)C)N(Cc1cn(CC2CCCCC2)nn1)S(=O)(=O)c1ccccc1Br	/	-1.5	/	-1.7	-0.4
COc1ccccc1C(=O)NNC(=O)c1cccc(C)c1	/	1.1*	/	5.2	7.9
O=[N+]([O-])c1ccccc1-c1ccc(C(=S)N2CCN(c3ccccc3)CC2)o1	/	1.7*	/	3.0	1.3
CCc1cc[n+](-c2nc3ccccc3nc2C(=C=[N-])C#N)cc1	6.8	-1.3	4.99*	-0.5	-1.4
O=C(CSc1nncs1)Nc1ccc2c(c1)OCCO2	-6.2	-0.5	1.84	2.0	5.5
O=[N+]([O-])c1cccc(-c2cc(-c3cc(Br)ccc3O)[nH]n2)c1	/	-1.0	/	-2.0	-0.9
O=C(CSc1nc2ccc(Cl)cc2[nH]1)Nc1ccc2[nH]c(=O)[nH]c2c1	/	1.0*	/	2.9	0.1
Cc1cc(N/C=C\c2nnnn2-c2ccccc2)no1	-10.2	-0.3	1.56	1.3	5.8
COC(=O)CN1CCN(C(=O)c2csc(N3CCOCC3)n2)CC1	/	-1.3	/	-2.6	0.4
CCCC[C@H](C(=O)N(CC)c1ccccc1)[C@@H](O)c1ccc(C(C)=O)cc1	/	-1.0	/	1.3	-2.0
Cc1ccsc1/C=N/Nc1nc(=O)[nH]nc1C	56.6	-0.1	2.12	1.6	15.7*
Cc1ccc(NS(=O)(=O)c2ccc(Br)s2)nc1	-7.9	1.3*	/	-0.7	-3.0
COCC(=O)N/N=C\c1ccccc1OC/C=C/c1ccccc1	/	-0.7	/	1.4	11.4*
CCCCCCNC(=O)C1CSCCS(=O)(=O)N1Cc1ccccc1 (centres undefined)	/	-0.6	/	-3.6	0.0
COc1ccccc1NC(=O)COC(=O)Cc1c[nH]c2ccccc12	12.8	0.3	1.11	6.3*	1.4
NC(=O)c1cc2ccc(O)cc2oc1=Nc1ccccc1	2.1	-0.1	2.07	3.9	11.9*
Cc1ccc(N2CCN(c3ccc(NCc4nc5ccccc5n4C)cc3)CC2)cc1	-14.8	-0.4	0.96	3.0	1.3
O=C(CSc1cccs1)Nc1cccc2ccccc12	30.7	-0.1	2.34	4.6	10.7*
COCCNC(=O)c1nc2ccccc2s1	9.9	-0.6	1.41	4.8	1.8
O=C(N/N=C/c1c[nH]c2ccccc12)c1cc(-c2ccccc2)n[nH]1	-6.8	0.1	0.54	1.3	1.9
N#CCC[C@H]1CC[C@]2(CCCN(C(=O)c3ccco3)C2)O1	/	-1.3	/	-1.8	-0.4
Cc1n[nH]c(=S)n1/N=C/c1ccc(OCc2ccc(Cl)cc2)cc1	12.2	-1.0	1.9	2.3	13.1*
O=C(Nc1nccs1)c1ccc([N+](=O)[O-])cc1	/	1.2*	/	4.8	6.3
COC(=O)c1cc2c(s1)-c1ccccc1CC2	29.7	0.3	1.27	4.5	3.5
Cc1cccc(C(=O)O/N=C(\N)c2ccc(Cl)cc2)c1	/	1.0*	/	5.6*	4.8
CC(NC(=O)CCc1nnc(Cc2cccc(C(F)(F)F)c2)o1)C1CC1 (centres undefined)	27.6	-1.6	2.03	-0.6	10.5*
